This note sets out measurements from PubChem BioAssay (NCI).

This is part of a sample that, as a whole, favours compounds with a hit. Of some 83,000 tested, about 20% had one in any assay.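 Treatment: one concentration, 48 hours, 96-well format. Scoring: percent growth, with anything below 10 considered active.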 Activity calls are given as the source filed them.

One test relates to DU-145 prostate. Description: NCI-60 one-dose screen, 48 h (100 = growth as untreated, 0 = no growth, -100 = all killed). The conditions noted are these: 10 µM unless noted.
Consider `Cc1cccc2c1NC(=O)C2(c1ccc(O)cc1)c1ccc(O)cc1`, for which the growth is 84.6% (inactive). Still for that read-out and setting: with `CN1CCN(Cc2ccc3c(NNC(=O)c4ccccc4)nc4cc(F)ccc4n23)CC1` the figure was 27.1% (inactive). On the same count and under the same terms, with `COc1ccc2[nH]cc(-c3nc(-c4cn(C)c5c(Cl)nccc45)cs3)c2c1` the figure was 40.7% (inactive); with `O=C(CCc1nnc(Cn2cnc3nc[nH]c3c2=O)o1)c1nc2ncccc2[nH]1`, 108% (inactive).

Take `CC1=Nc2cnc(Nc3ccc(OCCN4CCCCC4)cc3)nc2Nc2ccccc21`: the growth was 57.8% (inactive). On the same count and under the same terms, the figure for `Cc1nc2ncnc(Cl)c2[nH]1` is 106% (inactive); for `CC(C)(C)[Si](C)(C)O[C@H]1C(=O)C=CN2CC=C[C@@H]12` it is 108% [100 µM] (inactive). Still for that read-out and setting: the figure for `c1cnc2[nH]cc(-c3csc(-c4cn(CCCN5CCOCC5)c5ccccc45)n3)c2c1` is 82% (inactive).

As for `Cc1ccccc1Cn1cnc2ccc(-c3cc(NC(=O)c4ccc(NC5CCN(C)CC5)cc4)n[nH]3)cc21`, the growth was 90.8% (inactive).

As to `COC(C(=O)[C@@H](O)[C@@H](C)O)[C@@H]1Cc2cc3cc(O[C@H]4C[C@@H](O[C@H]5C[C@@H](O)[C@H](O)C(C)O5)[C@H](O)C(C)O4)cc(O)c3c(O)c2C(=O)[C@H]1O[C@H]1C[C@@H](O[C@H]2C[C@@H](O[C@H]3C[C@@H](OC)[C@H](O)C(C)O3)[C@@H](O)C(C)O2)[C@H](O)C(C)O1` (stereo partly specified), the growth was 53.5% (inactive). Still for that read-out and setting: the figure for `Cc1cc(Cl)ccc1Nc1nc(C(F)(F)F)ccc1C(=O)N/N=C/c1ccc([N+](=O)[O-])cc1` is 5.82% (active); for `COc1cc(N2C(=O)[C@H](O)C2c2ccc(SC)cc2)cc(OC)c1OC` (stereo partly specified) it is 3.72% (active); for `Fc1cc2c(cc1Cl)N(c1ncnc3ccc(-c4cnc5[nH]ncc5c4)cc13)CC2` it is 56.2% (inactive). Same read-out and setting: the figure for `COc1ccccc1NC(=O)Cn1cc(CN2CCN(c3ccnc4cc(Cl)ccc34)CC2)nn1` is 106% (inactive); for `COc1cc(CNC(=O)CCCC/C=C/C(C)C)ccc1OCc1nnc(Nc2ccc([N+](=O)[O-])cc2)o1` it is 62% (inactive). Same read-out and setting: with `O=C(NCCCN1CCOCC1)c1cccc(N2C(=O)/C(=C/c3ccc(F)cc3)SC2=S)c1` the figure was 101% (inactive); with `O=C(CSc1nnc2n1S(=O)(=O)c1ccccc1N2c1ccccc1)Nc1nc2ccc(F)cc2s1`, 114% (inactive).

On to `N#Cc1nc(-c2ccccc2)oc1S(=O)(=O)N1CCOCC1`, for which the growth is 103% (inactive).

Take `CC(C)c1ccc(COCc2cc(CN3CCCC3)c(O)c3ncccc23)cc1`: the growth is 18.6% (inactive). Same read-out and setting: the figure for `Cc1cc(N)c2cc(NC(=O)/C=C\c3ccccc3Cl)ccc2n1` is -92.8% (active); for `COc1ccc(Cc2cc(-c3ccccc3)nn(Cc3ccccc3)c2=O)cc1OC` it is 73.8% (inactive); for `O=C1/C(=C/c2ccc(F)cc2)COc2ccc(O)cc21` it is 96.5% (inactive).

`CCOP(=O)(OCC)c1nc(-c2ccccc2)oc1NCc1cccnc1`: the growth was 107% (inactive). Same read-out and setting: with `C/C(=C(/c1ccc(Cl)cc1)c1ccc(OCCN2CCCC2)cc1)c1ccc(Cl)cc1` the figure was 98.1% (inactive); with `CC(C)=CCC[C@](C)(O)[C@H]1CC[C@]2(C)[C@@H]1CC[C@@H]1[C@@]3(C)Cc4nccnc4C(C)(C)[C@@H]3CC[C@]12C`, 70.9% (inactive); with `CC1=Nc2cnc(Nc3ccc(OCCN4CCCC4)cc3)nc2Nc2ccccc21`, 56.1% (inactive).

The subject of a further test is K-562 leukemia. The test is described as above. The conditions noted are these: 10 µM unless noted.
As for `CCSc1nc(NC)c2cc(-c3ccc(C(F)(F)F)cc3)ccc2n1`, the growth is 105% (inactive).

In the case of `Cc1nc(-c2ccccc2)cc2c(O)c(C(=O)NN)[nH]c(=O)c12`, the growth is 104% (inactive). For the compound `Cc1ccc(S(=O)(=O)N2CCCC2CO)cc1` (stereo unspecified), the growth was 114% (inactive). As to `CCOC(=O)c1cc(-c2ccc([N+](=O)[O-])cc2)n(-c2ccc(C(=O)O)c(O)c2)c1C`, the growth was 45.1% (inactive).

For `COc1cc(CNS(=O)(=O)c2ccc(C)cc2)ccc1OCc1cn(-c2ccc(Br)cc2)nn1`, the growth is 94.3% (inactive). Regarding `O=C(/C=C/c1ccccc1)c1cccc(OCCCOc2cccc(C(=O)/C=C/c3ccccc3)c2)c1`, the growth was 46.4% (inactive). With `C=CCc1c(O)c(C(=O)/C=C/c2ccc(Cl)cc2)c(OC)c2ccoc12`, the growth is 47.2% (inactive). Same read-out and setting: with `COc1ccc(-c2nc3c(c(-c4ccccc4)nn3-c3ccccc3)c(-c3ccc(N4CCOCC4)cc3)c2C#N)cc1` the figure was 96.9% (inactive). On the same count and under the same terms, the figure for `O=C1/C(=C/c2ccc(Cl)cc2)COc2ccc(O)c(O)c21` is 13.1% (inactive). For `CN(C)c1ccc(Nc2cc(-c3cccc(OC(F)(F)F)c3)nc3ccc(N4CCCC4)cc23)cc1`, the growth was -20.9% (active). Still for that read-out and setting: the figure for `O=C(c1ccc(-c2nc(CSc3nc4ccccc4s3)no2)cc1)N1CCSCC1` is 36.6% (inactive); for `N=C(N)c1ccc(-c2ccc(-c3ccc(Cl)cc3)s2)nc1` it is -45.1% (active). On the same count and under the same terms, with `COC(=O)c1c2c(c(C)[n+]([O-])c1C)C(=O)C=C(NCc1ccc(OC)cc1)C2=O` the figure was 0.821% (active). The same measure, in the same setting: with `O=C1/C(=C/c2ccc(Cl)cc2)COc2ccc(O)cc21` the figure was 2.41% (active); with `Cc1cccc2c1NC(=O)C2(c1ccc(O)cc1)c1ccc(O)cc1`, 99.9% (inactive). In the case of `CN1CCN(Cc2ccc3c(NNC(=O)c4ccccc4)nc4cc(F)ccc4n23)CC1`, the growth is 13.6% (inactive). On the same count and under the same terms, with `COc1ccc2[nH]cc(-c3nc(-c4cn(C)c5c(Cl)nccc45)cs3)c2c1` the figure was 17.9% (inactive); with `O=C(CCc1nnc(Cn2cnc3nc[nH]c3c2=O)o1)c1nc2ncccc2[nH]1`, 99.7% (inactive); with `CC1=Nc2cnc(Nc3ccc(OCCN4CCCCC4)cc3)nc2Nc2ccccc21`, 24.1% (inactive). Same read-out and setting: with `Cc1nc2ncnc(Cl)c2[nH]1` the figure was 97.3% (inactive). Still for that read-out and setting: with `CC(C)(C)[Si](C)(C)O[C@H]1C(=O)C=CN2CC=C[C@@H]12` the figure was 105% [100 µM] (inactive); with `c1cnc2[nH]cc(-c3csc(-c4cn(CCCN5CCOCC5)c5ccccc45)n3)c2c1`, 1.22% (active); with `Cc1ccccc1Cn1cnc2ccc(-c3cc(NC(=O)c4ccc(NC5CCN(C)CC5)cc4)n[nH]3)cc21`, 15.8% (inactive). On to `COC(C(=O)[C@@H](O)[C@@H](C)O)[C@@H]1Cc2cc3cc(O[C@H]4C[C@@H](O[C@H]5C[C@@H](O)[C@H](O)C(C)O5)[C@H](O)C(C)O4)cc(O)c3c(O)c2C(=O)[C@H]1O[C@H]1C[C@@H](O[C@H]2C[C@@H](O[C@H]3C[C@@H](OC)[C@H](O)C(C)O3)[C@@H](O)C(C)O2)[C@H](O)C(C)O1` (stereo partly specified), for which the growth was 38.6% (inactive). Same read-out and setting: with `Cc1cc(Cl)ccc1Nc1nc(C(F)(F)F)ccc1C(=O)N/N=C/c1ccc([N+](=O)[O-])cc1` the figure was -1.48% (active); with `COc1cc(N2C(=O)[C@H](O)C2c2ccc(SC)cc2)cc(OC)c1OC` (stereo partly specified), 5.68% (active).

Turning to `Fc1cc2c(cc1Cl)N(c1ncnc3ccc(-c4cnc5[nH]ncc5c4)cc13)CC2`, the growth was 77.5% (inactive). The same measure, in the same setting: the figure for `COc1ccccc1NC(=O)Cn1cc(CN2CCN(c3ccnc4cc(Cl)ccc34)CC2)nn1` is 83.8% (inactive); for `COc1cc(CNC(=O)CCCC/C=C/C(C)C)ccc1OCc1nnc(Nc2ccc([N+](=O)[O-])cc2)o1` it is 59.6% (inactive). The same measure, in the same setting: the figure for `O=C(NCCCN1CCOCC1)c1cccc(N2C(=O)/C(=C/c3ccc(F)cc3)SC2=S)c1` is 96.2% (inactive). Same read-out and setting: the figure for `O=C(CSc1nnc2n1S(=O)(=O)c1ccccc1N2c1ccccc1)Nc1nc2ccc(F)cc2s1` is 98.5% (inactive); for `N#Cc1nc(-c2ccccc2)oc1S(=O)(=O)N1CCOCC1` it is 5.21% (active). Regarding `CC(C)c1ccc(COCc2cc(CN3CCCC3)c(O)c3ncccc23)cc1`, the growth was 3.96% (active). In the case of `Cc1cc(N)c2cc(NC(=O)/C=C\c3ccccc3Cl)ccc2n1`, the growth was -31.9% (active). Same read-out and setting: the figure for `COc1ccc(Cc2cc(-c3ccccc3)nn(Cc3ccccc3)c2=O)cc1OC` is 22.2% (inactive). On the same count and under the same terms, the figure for `O=C1/C(=C/c2ccc(F)cc2)COc2ccc(O)cc21` is 4.82% (active); for `CCOP(=O)(OCC)c1nc(-c2ccccc2)oc1NCc1cccnc1` it is 102% (inactive). Same read-out and setting: with `C/C(=C(/c1ccc(Cl)cc1)c1ccc(OCCN2CCCC2)cc1)c1ccc(Cl)cc1` the figure was 20.3% (inactive); with `CC(C)=CCC[C@](C)(O)[C@H]1CC[C@]2(C)[C@@H]1CC[C@@H]1[C@@]3(C)Cc4nccnc4C(C)(C)[C@@H]3CC[C@]12C`, 63.2% (inactive). As to `CC1=Nc2cnc(Nc3ccc(OCCN4CCCC4)cc3)nc2Nc2ccccc21`, the growth is 39.6% (inactive).
